# Rows were chosen to be rich in hits. Some 4.1% of all compounds tested hit in one or more screens of this group.
# DAX1 inh-1: DAX1 (NR0B1) inhibitors, primary screen, cell-based, HEK293, Gal4-DAX1, luciferase luminescence | Nuclear receptor subfamily 0 group B member 1 (Homo sapiens), P51843 | HEK293 Gal4-DAX1 luciferase reporter | inhibition, % at 6.75 µM | hit rate 0.99% among 340,000;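 active = inhibition above the mean over all tested compounds plus 3 SD, cut at about 4.2% in these data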;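 note: 0% = DAX1-transfected cells with DMSO and 100% = empty-vector control cells with DMSO; inhibition shows as a rise in luminescence from relieved DAX1 repression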
# Target sequence (P51843 207-470 limits assumed): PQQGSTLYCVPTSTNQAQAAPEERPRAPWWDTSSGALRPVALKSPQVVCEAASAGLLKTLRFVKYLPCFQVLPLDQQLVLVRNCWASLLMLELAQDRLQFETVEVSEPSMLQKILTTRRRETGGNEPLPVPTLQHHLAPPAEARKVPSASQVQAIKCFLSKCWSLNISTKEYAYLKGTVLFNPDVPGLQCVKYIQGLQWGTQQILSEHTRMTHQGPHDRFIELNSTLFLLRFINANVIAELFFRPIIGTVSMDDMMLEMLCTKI
# DAX1 inh-2: DAX1 (NR0B1) inhibitors on StAR promoter, primary screen, cell-based, luminescence, SF-1 (NR5A1), full-length DAX-1 | HEK293T StAR-luciferase reporter, SF-1/DAX-1 repression relief | AID 652010, 2013 | hit rate 1.1% among 370,000 | inhibition, % at 6.8 µM;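 active = inhibition above the mean over all tested compounds plus 3 SD, cut at about 3.6% in these data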;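 note: 0% = DAX-1 cells with DMSO and 100% = cells lacking DAX-1 with DMSO; higher inhibition means more luminescence from relief of DAX-1 repression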
# ssDAF-12 act: S. stercoralis DAF-12 nuclear receptor activators, primary screen, cell-based, luminescence, HEK293, GRIP1 co-expression, lit1-tk-luc; HEK293 ssDAF-12/GRIP1 lit1-tk-luc reporter; % of 3 µM dafachronic acid response; activation, % at 6.8 µM; AID 652126, 2013; hit rate 1% among 370,000; Nuclear hormone receptor DAF-12 (Strongyloides stercoralis);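 active = activation above the mean over all tested compounds plus 3 SD, cut at about 0.9% in these data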;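 note: 0% = DMSO-only wells and 100% = 3 µM delta7-dafachronic acid wells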
# hgDAF12 agonist: H. glycines DAF-12 receptor agonists, primary screen, cell-based, luminescence, HEK293, GAL4 fusion, UAS-luciferase; Nuclear hormone receptor DAF-12 (Heterodera glycines), GAL4 fusion; HEK293 GAL4-hgDAF12 UAS-luciferase reporter, agonist luminescence; normalized to butyrate control; activation, % at 6.8 µM; hit rate 1.8% among 370,000; AID 687014, 2013;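 active = activation above a cutoff set at the mean of all screened compounds plus 3 SD, cut at about 10% in these data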;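 note: 0% = DMSO wells and 100% = sodium butyrate wells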
# hcDAF12 agonist: H. contortus DAF-12 nuclear receptor activators, primary screen, cell-based, luminescence, HEK293, lit1-tk-luc reporter; hit rate 1.4% among 370,000; HEK293 hcDAF-12 lit1-tk-luc reporter; 0% DMSO, 100% Δ7-dafachronic acid; activation, % at 6.8 µM;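 active = activation above the mean of all tested compounds plus 3 SD, cut at about 5.5% in these data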;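 note: 100% = response to 3 µM Δ7-dafachronic acid high control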
# hgDAF12 conf: H. glycines DAF-12 receptor agonists, confirmation, cell-based, luminescence, HEK293, GAL4-LBD fusion; shares compounds with hgDAF12 agonist; hit rate 80% among 3,300; activation, % at 6.8 µM; HEK293 GAL4-hgDAF12 luciferase reporter, agonist mode; percent of butyrate response; AID 743050, 2013;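 active = mean activation over triplicate wells above the hit cutoff derived from the earlier primary screen, cut at about 11% in these data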;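 note: 0% = DMSO low control and 100% = 2 mM sodium butyrate high control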
# LXRb DAF12 ctr: LXR agonists, Gal4 luciferase reporter, confirmation, counter-screen for hgDAF-12 agonist project, cell-based, luminescence, HEK293, H. glycines campaign; shares compounds with hgDAF12 agonist; 24 h; activation, % at 6.8 µM; 3,300 tested, under 10 active;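 active = mean activation of the triplicate above a set limit carried over from the primary screen, none filed active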
# * marks the source's active call; other numbers are inactive results; . = no result shown.
SMILES,DAX1 inh-1,DAX1 inh-2,ssDAF-12 act,hgDAF12 agonist,hcDAF12 agonist,hgDAF12 conf,LXRb DAF12 ctr
COc1ccc(OC)c(NC(=O)COC(=O)/C=C/c2ccco2)c1,1,0,-1,0,0,.,.
C[C@@H]1CN(c2ccc(N3CCN(C(=O)OC(C)(C)C)C[C@@H]3C)cc2C#N)CCN1Cc1ccccc1,.,-2,0,-2,-2,.,.
CCCCCn1cnc2sc(-c3ccccc3)cc2c1=O,0,1,-1,4,0,.,.
FC(F)(F)c1ccc(-c2nc3ccccc3s2)cc1,.,-2,-1,-6,0,.,.
O=C(NCCc1ccccc1)c1n[nH]c2ccccc12,1,3,0,15*,5.7*,13*,1
COC(=O)[C@]12C[C@H](CC(=O)NCCCCc3ccccc3)C(=O)N(Cc3cccc4ccccc34)C1=C[C@H](C1CCCC1)O[C@@H]2C,.,0,-1,0,-1,.,.
c1ccc(OCc2cc(-c3ccccc3)no2)cc1,2,1,-1,14*,5,12*,0
N#Cc1c(N)nc(N)nc1Nc1ccc(Br)cc1,3,2,0,17*,4,18*,1
COc1cccc2cc(-c3csc(CCn4nc(C)cc4C)n3)c(=O)oc12,1,0,-1,0,-2,.,.
CC(C)(C)OC(=O)/C=C/[C@@H](CCCCl)Sc1ccc(C(C)(C)C)cc1,.,-2,-2,0,-3,.,.
Cc1ccccc1C(=O)O/N=C(\N)c1ccncc1,1,2,0,15*,3,13*,1
Cc1ccc(OCc2ccc(Br)cc2)c([N+](=O)[O-])n1,.,4.0*,1,18*,4,14*,1
O=C(Nc1ncccc1O)c1ccc(S(=O)(=O)NCc2ccco2)cc1,4,4.3*,0,21*,0,20*,0
Cc1ccc2c(C(=O)CN3CCCCC3CCO)c(C)[nH]c2c1 (stereo not drawn),1,0,0,0,-1,.,.
COc1ccc2cc(-c3ccn[nH]3)ccc2c1,3,1,1,14*,4,15*,1
O=C(Nc1nc2c(Br)cccc2s1)c1ccc2c(c1)OCCO2,.,.,0,15*,3,5,1
Cc1ccc(Nc2nc(N)nc(CSc3ncccn3)n2)cc1,2,2,1,16*,3,14*,1
Cc1ccc(/C=N/NC(=O)c2ccoc2C)s1,1,3,0,15*,2,10,1
COC(=O)[C@]12CCCCC=C1N(Cc1ccc(OC)cc1)C(=O)[C@@H]2CC(=O)N1CCOCC1,.,-1,0,-1,-1,.,.
COC(=O)C1=C(C)N(Cc2cccc(C(F)(F)F)c2)C(=NCc2cc(OC)c(OC)c(OC)c2)NC1c1cccc(F)c1 (stereo not drawn),.,1,-1,0,0,.,.
O=C(OCCOc1ccccc1)c1n[nH]c2ccccc12,3,2,-1,15*,1,13*,1
NC(=O)c1ccccc1NC(=O)/C=C/c1cccc(Cl)c1,1,1,-1,8,2,.,.
COc1ccccc1NC(=O)c1ccc2nc(C)sc2c1,1,0,-1,4,0,.,.
CN1C(=O)C(c2cn(C)c3ccccc23)(c2cn(C)c3ccccc23)c2cc(F)ccc21,.,-1,2.4*,14*,3,2,0
COC(=O)c1ccc(/C=C(\C#N)c2ccccn2)cc1,5.0*,3,1.5*,15*,3,14*,1
SMILES,DAX1 inh-1,DAX1 inh-2,ssDAF-12 act,hgDAF12 agonist,hcDAF12 agonist,hgDAF12 conf,LXRb DAF12 ctr
N#CN1CCC(NS(=O)(=O)c2cccc(C(F)(F)F)c2)CC1,.,.,-1,0,-1,.,.
Clc1nc2ccccc2nc1-c1ccccc1,1,0,-2,0,-1,.,.
Fc1ccc2nc(Nc3nc4cc5c(cc4s3)OCCO5)sc2c1,1,4.2*,1.5*,15*,2,5,1
Cc1ccc(NC(=O)c2ccc3snnc3c2)cc1,0,2,-1,16*,2,16*,0
C=CCN(CC#CC(=C)C)CC1CC1,.,-1,0,3,-2,.,.
CCc1ccc(NC(=O)N2CCC(c3ccccc3)C2)cc1 (stereo not drawn),4,3.7*,0,18*,2,14*,1
Cc1oc(-c2ccccc2Cl)nc1CN1CCCCC1c1cccnc1 (stereo not drawn),0,0,-2,-2,1,.,.
O=C(COc1ccccc1Cl)Nc1ccc2c(c1)OCO2,1,2,1,13*,6.0*,12*,1
CCOC(=O)c1cnc(-c2ccccc2)nc1N,2,4.5*,0,14*,5,16*,1
COc1ccc(C2C(C(=O)NCc3ccccn3)c3ccccc3C(=O)N2C)cc1OC (stereo not drawn),1,0,-1,-1,-1,.,.
CCOc1ccc2nc(NC(=O)COC)sc2c1,0,4.5*,1,14*,2,16*,1
O=C(Nc1ccc(Br)cc1)c1ccc2ncsc2c1,-2,2,1.0*,19*,5,15*,1
COC(=O)[C@@]12CCCCC=C1N(CCc1ccc(Cl)cc1)C(=O)[C@H]2CC(=O)NCc1cccc(C(F)(F)F)c1,.,-2,-1,1,-1,.,.
CC(C)(C)c1ccc(C(=O)Nc2cccnc2)cc1,2,2,1.5*,16*,5.9*,13*,1
COCCNC(=S)N1C[C@H]2CON(C)[C@H]2C[C@H]1c1ccccc1Br,.,1,-1,-4,-2,.,.
Cc1ccn(-c2ccc(NC(=O)c3cccs3)cc2)n1,0,3,0,17*,5,17*,1
O=C(Nc1ccc(NC(=O)c2ccc(Cl)cc2Cl)cc1)c1ccc2c(c1)OCO2,-2,0,-1,0,1,.,.
O=C(c1ccco1)N1CCc2ccccc21,1,3,-1,14*,3,8,0
COc1cccc(NC(=O)c2ccccc2Oc2ccccc2)c1,1,0,-1,0,-2,.,.
